# PubChem BioAssay (NCATS)
# Where “and” joins values, the source holds several entries; their conditions need not be identical. Equal values may be shown once. Values without a mark were called inactive. Records with an inconclusive call do not appear. Calls of active or inactive are those of the source. Unless noted, calls follow the shape of the dose curve; as a rule, active = well fitted curve in the direction sought with a large enough effect in the repeat runs; inconclusive = weak or mixed curves; inactive = no such curve, though single readings can be large; an effect the other way counts as inactive or inconclusive.
# Tests used:
# [1] = target: Nuclear receptor ROR-gamma (Homo sapiens) (UniProt P51449); test: qHTS assay for small molecule antagonists of the retinoid-related orphan receptor gamma (ROR-gamma) signaling pathway (AID 651802; active = well fitted curve in the direction sought with a large enough effect; an effect the other way counts as inactive or inconclusive;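 also: CHO cells with doxycycline-induced ROR-gamma expression; luciferase reporter luminescence driven by ROR response element; series mostly up to about 92 µM; % is scaled to controls: 0 for no effect and ±100 for the full control effect; nearly all actives have a fitted effect of over 60% in size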)
# Nuclear receptor ROR-gamma (Homo sapiens), sequence (P51449 whole entry, looked up): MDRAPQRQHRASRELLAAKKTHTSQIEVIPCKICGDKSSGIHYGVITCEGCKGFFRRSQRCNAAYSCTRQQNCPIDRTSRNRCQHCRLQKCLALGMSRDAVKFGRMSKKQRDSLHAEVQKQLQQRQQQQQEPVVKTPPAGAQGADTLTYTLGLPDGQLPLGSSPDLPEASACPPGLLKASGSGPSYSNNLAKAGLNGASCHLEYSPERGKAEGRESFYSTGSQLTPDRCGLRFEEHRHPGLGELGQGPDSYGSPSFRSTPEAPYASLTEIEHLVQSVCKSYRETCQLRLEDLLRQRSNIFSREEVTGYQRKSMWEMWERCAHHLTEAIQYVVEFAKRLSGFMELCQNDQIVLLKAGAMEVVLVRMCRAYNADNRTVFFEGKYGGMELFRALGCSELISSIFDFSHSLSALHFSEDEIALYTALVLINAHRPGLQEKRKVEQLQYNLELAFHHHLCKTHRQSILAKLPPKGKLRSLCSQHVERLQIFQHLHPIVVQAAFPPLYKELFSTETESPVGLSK
# Procedure, shortened: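 Doxycycline-induced reporter activity in engineered CHO cells (TET-inducible ROR, RORE-LUC) was measured by luminescence after 16hr compound exposure at 37C.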
# [2] = qHTS assay for small molecule agonists of the antioxidant response element (ARE) signaling pathway measured by Nrf2-dependant transcriptional activity (AID 720636);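 also: HepG2 cells with an ARE-driven luciferase reporter; % of control where 0% means no effect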
# Procedure, shortened: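 Reporter gene assay, HepG2 ARE-luc: 16 hr compound, 37 C, 5% CO2; read-out luciferase luminescence.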
# [3] = qHTS assay for small molecule antagonists of the retinoid-related orphan receptor gamma (ROR-gamma) signaling pathway - cell viability counter screen (AID 720652);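 also: CHO reporter cells with doxycycline-induced ROR-gamma expression; series mostly up to about 92 µM; compound exposure lasted 16 hr before ATP read; % is scaled to controls: 0 for no effect and ±100 for the full control effect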
# Procedure, shortened: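 ATP-based viability readout in the ROR-gamma reporter CHO cells after 16 hr compound exposure under doxycycline induction.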
# [4] = qHTS assay for small molecule agonists of the antioxidant response element (ARE) signaling pathway measured by Nrf2-dependant transcriptional activity - cell viability counter screen (AID 720653); details: ARE-bla HepG2 viability, CellTiter-Glo ATP luminescence, 16 h; hits give low values; also: % is scaled to controls: 0 for no effect and ±100 for the full control effect
# Procedure, shortened: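 ARE-bla HepG2 cells treated with compounds for 16 h at 37C; this counter screen measures viability as intracellular ATP by CellTiter-Glo luminescence after 30 min at room temperature.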
# [5] = target: Arylsulfatase A (Homo sapiens) (UniProt P15289); test: qHTS screen for enhancers of Arylsulfatase A (ASA1): LOPAC Validation Assay (AID 720538; active = well fitted curve in the direction sought with a large enough effect; an effect the other way counts as inactive or inconclusive; also: 0% is about no effect)
# Arylsulfatase A (Homo sapiens), sequence (P15289 whole entry, looked up): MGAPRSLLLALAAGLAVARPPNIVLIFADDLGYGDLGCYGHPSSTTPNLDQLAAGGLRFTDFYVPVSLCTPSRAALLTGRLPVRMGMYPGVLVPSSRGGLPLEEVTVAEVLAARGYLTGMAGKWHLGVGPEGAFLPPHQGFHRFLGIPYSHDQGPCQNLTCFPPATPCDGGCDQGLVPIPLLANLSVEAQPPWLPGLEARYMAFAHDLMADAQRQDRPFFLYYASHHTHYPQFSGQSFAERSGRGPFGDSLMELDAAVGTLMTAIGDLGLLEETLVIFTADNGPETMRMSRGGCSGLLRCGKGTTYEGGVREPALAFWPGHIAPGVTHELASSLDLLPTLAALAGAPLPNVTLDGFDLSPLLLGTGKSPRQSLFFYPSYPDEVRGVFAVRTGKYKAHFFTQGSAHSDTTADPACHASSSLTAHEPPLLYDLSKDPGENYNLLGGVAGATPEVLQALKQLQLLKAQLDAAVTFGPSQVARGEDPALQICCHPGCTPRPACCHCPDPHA
# Procedure, shortened: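 SV40-transformed fibroblasts from an MLD patient (ASA-I179S) were treated with compound for 48 h at 37 C. They were then lysed with 0.5 mM pNCS substrate (final) for 14 h at room temperature and stopped with NaOH; signal read by fluorescence (Ex 525/Em 598 nm), with increase denoting enhanced activity.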
# [6] = qHTS for compounds that reverse cellular toxicity of Amyloid beta (A-beta) peptide in yeast: LOPAC Validation Assay (AID 720559; active = well fitted curve in the direction sought with a large enough effect; an effect the other way counts as inactive or inconclusive;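 also: plate controls were DMSO for no effect and equimolar ferric chloride plus clioquinol rescue for full effect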)
# Description: The A-beta peptide is produced by the processing of the amyloid precursor protein (APP) by two proteases, beta and gamma secretases. […] A-beta42 is regarded as the most amyloidogenic form due to its hydrophobicity; however, precisely how A-beta42 induces neurotoxicity is unclear. To understand further this biology and its potential therapeutic implications for human neurodegenerative disease, a quantitative high-throughput screen for compounds that reverse the cellular toxicity of the A-beta peptide was developed.
# A yeast based screen was used because it recapitulates the salient feature of protein mis-folding disorder accurately. This cell-based phenotypic screen provides a significant, unbiased advantage by letting the compounds and models inform us which proteins or pathways are most relevant. The ideal chemical candidates would therefore have activity in both our primary yeast and secondary neuronal toxicity assays, as well as in mouse models. […] For this luminescence assay, inhibition of A-beta rescues the toxic effect in the yeast cell, resulting in increase of signals. […]
# Two and a half microliter / well of yeast growth medium were dispensed in a 1536 assay plate. […] After 48 hr, the absorbance signal at 600 nm was obtained using the PerkinElmer ViewLux plate reader to assess yeast growth. […]
# [7] = qHTS for Activators of Parkin Expression: LOPAC Validation Assay (NLuc Reporter) (AID 720572; active = well fitted curve in the direction sought with a large enough effect; an effect the other way counts as inactive or inconclusive)
# Procedure, shortened: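 NLuc signal, read 10 min after reagent and following a prior FLuc read, is normalized to DMSO (0) and positive controls (100%). Cells: neuronal Parkin-promoter coincidence reporter line; compounds tested 7-point, 24 h, 37 C, 5% CO2.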
# [8] = qHTS for Activators of Parkin Expression: LOPAC Validation Assay (FLuc Reporter) (AID 720573; active = well fitted curve in the direction sought with a large enough effect; an effect the other way counts as inactive or inconclusive)
# Procedure, shortened: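 Neuronal cell line stably expressing FLuc/NLuc coincidence reporter under the Parkin promoter, 1,500 cells/well, dosed 24 h after seeding in 7-point series for 24 h at 37 C. FLuc luminescence read; normalized to DMSO and positive control (100%).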
# [9] = qHTS for small molecule inhibitors of Yes1 kinase: Counter Assay (AID 686950; active = well fitted curve in the direction sought with a large enough effect; an effect the other way counts as inactive or inconclusive;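 also: no kinase present so only ADP-Glo detection of a fixed ADP amount is tested; luminescence from ADP-Glo reporting ADP in a fixed ATP and ADP mixture; series mostly up to about 77 µM; 0% = DMSO wells with ATP plus ADP and -100% = ATP-only wells without ADP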)
# Procedure, shortened: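 No kinase present; 0.08 mM ATP + 0.02 mM ADP in 50 mM Tris pH 7.5, 10 mM MgCl2, 150 mM NaCl, 1 mM DTT; 20 min compound preincubation, 60 min RT, ADP-Glo luminescence, normalized to ATP/ADP (max) and ATP-only (min).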
# [10] = target: Tyrosine-protein kinase Yes (Homo sapiens) (UniProt P07947); test: qHTS for small molecule inhibitors of Yes1 kinase: Primary Screen (AID 686947; active = well fitted curve in the direction sought with a large enough effect; an effect the other way counts as inactive or inconclusive;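 also: plate controls were DMSO with enzyme for no effect and no-enzyme DMSO wells for full effect; nearly all actives have a fitted effect of over 60% in size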)
# Tyrosine-protein kinase Yes (Homo sapiens), sequence (P07947 whole entry, looked up): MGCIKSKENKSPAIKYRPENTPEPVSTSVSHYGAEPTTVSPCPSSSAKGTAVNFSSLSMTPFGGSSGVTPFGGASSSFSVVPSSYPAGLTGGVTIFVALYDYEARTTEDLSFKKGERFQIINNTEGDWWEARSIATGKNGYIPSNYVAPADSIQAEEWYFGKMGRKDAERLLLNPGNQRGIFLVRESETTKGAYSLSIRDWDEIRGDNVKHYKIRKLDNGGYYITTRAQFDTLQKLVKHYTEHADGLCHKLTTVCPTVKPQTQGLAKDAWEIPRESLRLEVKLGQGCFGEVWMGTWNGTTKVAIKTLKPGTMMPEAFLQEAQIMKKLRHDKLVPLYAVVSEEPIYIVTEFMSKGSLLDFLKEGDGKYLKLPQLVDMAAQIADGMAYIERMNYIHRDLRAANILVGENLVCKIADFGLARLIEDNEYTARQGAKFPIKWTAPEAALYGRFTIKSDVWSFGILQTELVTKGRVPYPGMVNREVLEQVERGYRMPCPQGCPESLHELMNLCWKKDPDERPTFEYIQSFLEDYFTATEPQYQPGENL
# Procedure, shortened: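 In this qHTS format, inhibition is expressed relative to DMSO controls with enzyme (maximum) and without enzyme (minimum). The 60 min room-temperature reaction uses 0.1 mM ATP, with ADP detected by luminescence.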
smiles,measurement,setting,value
COC(C)=O,outcome,[1],inactive
same,outcome,[2],inactive
same,outcome,[3],inactive
same,max response,[4],11.2%
CN[C@H]1CC[C@@H](c2ccc(Cl)c(Cl)c2)c2ccccc21,outcome,[5],inactive
same,outcome,[6],inactive
same,outcome,[7],inactive
same,outcome,[8],inactive
CCCCCCCCCC(=O)O,outcome,[2],inactive
same,outcome,[3],inactive
same,max response,[4],-4.59% and -4.9%
O=S(=O)(c1ccccc1)N(CC(F)(F)F)c1ccc(C(O)(C(F)(F)F)C(F)(F)F)cc1,outcome,[2],inactive
same,max response,[4],-21.3%
CC(=O)S[C@@H]1CC2=CC(=O)CC[C@]2(C)[C@H]2CC[C@@]3(C)[C@@H](CC[C@@]34CCC(=O)O4)[C@H]12,outcome,[2],inactive
same,max response,[4],-12%
C=Cc1ccccc1,outcome,[1],inactive
same,outcome,[2],inactive
same,outcome,[3],inactive
same,max response,[4],5.41% and 3.34%
CCCCCCCC/C=C\CCCCCCCC(=O)OC[C@@H](O)[C@H]1OC[C@H](O)[C@H]1O,outcome,[2],inactive
same,max response,[4],4.25%
COc1cc(O)c2c(c1)/C=C/C[C@H](O)[C@H](O)C(=O)/C=C\C[C@H](C)OC2=O,outcome,[9],inactive
NCCCC(=O)O,outcome,[6],inactive
same,outcome,[7],inactive
same,outcome,[8],inactive
CN(C)Cc1ccccc1,outcome,[1],inactive
same,outcome,[2],inactive
same,outcome,[3],inactive
same,max response,[4],-3.95%
O=C(O)CC(O)(CC(=O)O)C(=O)O,outcome,[1],inactive
same,outcome,[3],inactive
same,max response,[4],1.31% and -9.81% and -4.69%
COc1cc(F)c(F)c(Nc2ccc(I)cc2F)c1NS(=O)(=O)C1(CC(O)CO)CC1 (centres undefined),outcome,[10],inactive
same,outcome,[9],inactive
